Legend:
Assay in all cases: DAPPL (digital affinity profiling via proximity ligation, sequencing); 10 mM Tris-HCl pH 7.5, 50 mM NaCl, 1 mM DTT, 4% glycerol, room temperature, 30 min; GST-TFs on glutathione beads, 16-mer random dsDNA library, 0.1% formaldehyde crosslink after washing; high values mean tight binding
Settings in all cases: protein: recombinant; tags: N-terminal GST; dsDNA, one strand shown
[1] = molecular target: T1, FLI1 (Homo sapiens, UniProt Q01543 1-452)
T1 sequence: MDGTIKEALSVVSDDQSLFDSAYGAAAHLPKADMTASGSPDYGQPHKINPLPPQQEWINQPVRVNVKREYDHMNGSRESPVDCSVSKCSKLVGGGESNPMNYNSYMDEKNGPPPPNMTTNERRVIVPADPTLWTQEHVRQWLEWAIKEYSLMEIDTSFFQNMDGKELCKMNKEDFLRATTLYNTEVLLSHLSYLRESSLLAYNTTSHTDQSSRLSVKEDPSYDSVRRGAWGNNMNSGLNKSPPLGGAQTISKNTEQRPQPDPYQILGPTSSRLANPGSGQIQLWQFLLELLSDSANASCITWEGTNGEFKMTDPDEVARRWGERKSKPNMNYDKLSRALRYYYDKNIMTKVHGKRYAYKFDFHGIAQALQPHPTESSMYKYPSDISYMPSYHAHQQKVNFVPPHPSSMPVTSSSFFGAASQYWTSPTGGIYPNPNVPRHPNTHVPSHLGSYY
Method in brief: (§1)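 Human transcription factors carrying a GST fusion were produced in yeast, bound to glutathione beads, tagged with DNA barcodes and pooled together with a tag-only sample. Each pool was held with 200 nmole of a random double-stranded 16-mer DNA library in Tris/NaCl/DTT/glycerol buffer for 30 min at room temperature, then washed, crosslinked in 0.1% formaldehyde, proximity-ligated with BsaI/T4 ligase (1 h, 37 °C), PCR-amplified and sequenced on an Illumina NextSeq500. Binding signal is the read frequency of each hexamer for a given factor divided by its frequency in the tag-only sample.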

[2] = molecular target: T2, ELK1 (Homo sapiens, UniProt P19419 1-428)
T2 sequence: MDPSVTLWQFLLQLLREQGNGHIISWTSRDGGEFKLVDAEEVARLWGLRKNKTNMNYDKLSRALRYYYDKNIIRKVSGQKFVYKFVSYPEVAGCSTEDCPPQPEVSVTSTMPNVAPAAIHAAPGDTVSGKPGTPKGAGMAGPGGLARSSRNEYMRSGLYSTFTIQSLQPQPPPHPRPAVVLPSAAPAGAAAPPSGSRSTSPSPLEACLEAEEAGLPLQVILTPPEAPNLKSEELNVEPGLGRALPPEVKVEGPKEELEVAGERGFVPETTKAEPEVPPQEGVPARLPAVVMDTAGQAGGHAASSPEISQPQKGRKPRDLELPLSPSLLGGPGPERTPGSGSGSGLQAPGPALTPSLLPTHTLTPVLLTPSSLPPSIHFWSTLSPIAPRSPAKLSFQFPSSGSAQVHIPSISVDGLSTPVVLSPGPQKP
Method in brief: as §1

[3] = molecular target: T3, ERG (Homo sapiens, UniProt P11308 1-479)
T3 sequence: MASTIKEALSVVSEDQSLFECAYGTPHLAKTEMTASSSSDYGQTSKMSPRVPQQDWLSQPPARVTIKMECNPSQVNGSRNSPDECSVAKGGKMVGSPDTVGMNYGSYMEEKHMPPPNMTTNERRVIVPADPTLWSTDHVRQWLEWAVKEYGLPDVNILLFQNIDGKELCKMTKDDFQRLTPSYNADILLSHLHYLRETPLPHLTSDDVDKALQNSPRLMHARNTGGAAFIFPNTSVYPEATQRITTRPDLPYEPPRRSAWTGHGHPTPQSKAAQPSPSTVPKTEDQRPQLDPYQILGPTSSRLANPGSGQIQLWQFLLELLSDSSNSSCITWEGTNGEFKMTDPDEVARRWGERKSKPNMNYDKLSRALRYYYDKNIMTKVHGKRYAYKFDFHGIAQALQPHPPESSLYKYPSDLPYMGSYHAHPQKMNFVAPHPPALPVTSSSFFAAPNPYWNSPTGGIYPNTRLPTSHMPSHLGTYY
Method in brief: as §1

[4] = molecular target: T4, EHF (Homo sapiens, UniProt Q9NZC4 1-300)
T4 sequence: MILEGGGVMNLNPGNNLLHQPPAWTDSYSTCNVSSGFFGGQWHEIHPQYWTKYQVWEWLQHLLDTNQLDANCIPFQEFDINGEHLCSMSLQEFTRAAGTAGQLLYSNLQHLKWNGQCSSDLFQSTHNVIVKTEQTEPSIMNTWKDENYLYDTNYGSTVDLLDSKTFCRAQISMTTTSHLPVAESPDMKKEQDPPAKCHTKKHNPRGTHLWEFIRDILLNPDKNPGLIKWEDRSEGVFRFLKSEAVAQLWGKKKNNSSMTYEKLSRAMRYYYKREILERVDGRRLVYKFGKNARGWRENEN
Method in brief: as §1

[5] = molecular target: SPI1 (Homo sapiens, UniProt P17947 1-270)
Method in brief: as §1

[6] = molecular target: SPIB (Homo sapiens, UniProt Q01892 1-262)
Sequence of SPIB (Q01892 whole entry): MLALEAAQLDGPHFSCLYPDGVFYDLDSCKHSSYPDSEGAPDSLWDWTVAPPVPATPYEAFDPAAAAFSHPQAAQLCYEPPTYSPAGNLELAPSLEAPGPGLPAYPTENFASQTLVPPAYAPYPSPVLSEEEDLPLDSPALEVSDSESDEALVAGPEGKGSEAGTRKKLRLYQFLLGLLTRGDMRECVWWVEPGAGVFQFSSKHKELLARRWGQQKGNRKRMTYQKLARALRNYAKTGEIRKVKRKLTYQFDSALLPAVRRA
Method in brief: as §1

[7] = molecular target: T5, ELK3 (Homo sapiens, UniProt P41970 1-407)
T5 sequence: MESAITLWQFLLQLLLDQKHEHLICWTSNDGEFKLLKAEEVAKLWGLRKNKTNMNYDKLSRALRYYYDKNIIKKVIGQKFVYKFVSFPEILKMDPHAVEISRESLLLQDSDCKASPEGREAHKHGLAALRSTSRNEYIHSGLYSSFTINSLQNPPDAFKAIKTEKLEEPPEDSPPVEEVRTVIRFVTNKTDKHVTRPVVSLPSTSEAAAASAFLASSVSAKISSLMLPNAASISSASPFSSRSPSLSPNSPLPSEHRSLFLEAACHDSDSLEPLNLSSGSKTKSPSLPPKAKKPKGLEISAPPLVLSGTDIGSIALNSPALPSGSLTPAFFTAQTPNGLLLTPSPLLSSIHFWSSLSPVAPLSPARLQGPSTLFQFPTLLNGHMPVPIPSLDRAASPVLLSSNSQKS
Method in brief: as §1

[8] = molecular target: ETV5 (Homo sapiens, UniProt P41161 1-510)
Sequence of ETV5 (P41161 whole entry): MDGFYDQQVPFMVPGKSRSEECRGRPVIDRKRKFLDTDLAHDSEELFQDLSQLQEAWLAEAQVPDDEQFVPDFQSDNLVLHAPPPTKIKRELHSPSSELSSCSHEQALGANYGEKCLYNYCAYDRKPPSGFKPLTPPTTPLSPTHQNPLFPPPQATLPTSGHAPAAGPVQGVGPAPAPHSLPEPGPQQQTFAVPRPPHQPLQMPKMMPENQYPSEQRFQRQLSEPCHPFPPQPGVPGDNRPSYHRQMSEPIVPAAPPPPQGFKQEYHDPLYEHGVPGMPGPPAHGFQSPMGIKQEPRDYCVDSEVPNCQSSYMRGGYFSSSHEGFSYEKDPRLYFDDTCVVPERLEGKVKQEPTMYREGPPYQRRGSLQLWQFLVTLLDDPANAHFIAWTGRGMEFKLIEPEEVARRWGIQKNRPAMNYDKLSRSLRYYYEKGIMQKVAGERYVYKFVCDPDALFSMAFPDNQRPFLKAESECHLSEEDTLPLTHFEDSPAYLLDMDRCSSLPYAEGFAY
Method in brief: as §1

[9] = molecular target: T6, SPIC (Homo sapiens, UniProt Q8N5J4 1-248)
T6 sequence: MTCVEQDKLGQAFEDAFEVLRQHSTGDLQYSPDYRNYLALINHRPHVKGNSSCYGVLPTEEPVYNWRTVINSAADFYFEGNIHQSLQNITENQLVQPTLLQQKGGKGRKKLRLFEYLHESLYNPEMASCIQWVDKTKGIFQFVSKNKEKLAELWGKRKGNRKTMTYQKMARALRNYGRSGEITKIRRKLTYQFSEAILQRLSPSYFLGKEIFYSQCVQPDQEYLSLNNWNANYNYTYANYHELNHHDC
Method in brief: as §1

[10] = molecular target: ELF4 (Homo sapiens, UniProt Q99607 1-663)
Sequence of ELF4 (Q99607 whole entry): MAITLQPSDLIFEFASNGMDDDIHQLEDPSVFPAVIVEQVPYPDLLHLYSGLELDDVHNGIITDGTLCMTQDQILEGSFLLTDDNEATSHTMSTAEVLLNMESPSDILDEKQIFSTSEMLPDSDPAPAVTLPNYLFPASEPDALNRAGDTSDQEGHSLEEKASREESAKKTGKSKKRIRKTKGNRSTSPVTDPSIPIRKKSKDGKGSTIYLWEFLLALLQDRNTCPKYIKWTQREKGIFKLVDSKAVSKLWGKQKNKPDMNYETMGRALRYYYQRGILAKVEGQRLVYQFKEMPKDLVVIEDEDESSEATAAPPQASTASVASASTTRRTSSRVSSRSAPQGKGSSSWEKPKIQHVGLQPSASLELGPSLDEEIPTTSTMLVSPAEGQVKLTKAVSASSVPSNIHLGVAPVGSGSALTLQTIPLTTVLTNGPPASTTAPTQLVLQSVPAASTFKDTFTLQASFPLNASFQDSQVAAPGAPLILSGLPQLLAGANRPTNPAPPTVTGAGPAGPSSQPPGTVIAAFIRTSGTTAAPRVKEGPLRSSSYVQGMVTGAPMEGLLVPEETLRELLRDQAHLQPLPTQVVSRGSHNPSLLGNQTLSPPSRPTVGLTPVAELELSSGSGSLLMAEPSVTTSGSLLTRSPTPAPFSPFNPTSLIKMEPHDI
Method in brief: as §1

[11] = molecular target: ETV1 (Homo sapiens, UniProt P50549 1-477)
Sequence of ETV1 (P50549 whole entry): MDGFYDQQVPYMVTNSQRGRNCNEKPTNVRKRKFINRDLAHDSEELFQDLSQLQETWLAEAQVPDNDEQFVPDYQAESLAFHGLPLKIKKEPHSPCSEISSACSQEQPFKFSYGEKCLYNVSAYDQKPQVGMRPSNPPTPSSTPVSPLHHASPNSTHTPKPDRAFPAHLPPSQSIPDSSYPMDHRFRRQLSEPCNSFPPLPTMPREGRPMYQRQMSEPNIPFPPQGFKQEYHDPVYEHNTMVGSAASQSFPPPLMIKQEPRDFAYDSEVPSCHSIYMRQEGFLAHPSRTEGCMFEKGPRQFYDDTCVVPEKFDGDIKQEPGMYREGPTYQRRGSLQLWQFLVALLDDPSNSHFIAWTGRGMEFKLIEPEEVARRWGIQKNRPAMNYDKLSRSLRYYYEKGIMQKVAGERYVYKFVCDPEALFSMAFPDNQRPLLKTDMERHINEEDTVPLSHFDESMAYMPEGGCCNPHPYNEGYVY
Method in brief: as §1

[12] = molecular target: T7, ETS2 (Homo sapiens, UniProt P15036 1-469)
T7 sequence: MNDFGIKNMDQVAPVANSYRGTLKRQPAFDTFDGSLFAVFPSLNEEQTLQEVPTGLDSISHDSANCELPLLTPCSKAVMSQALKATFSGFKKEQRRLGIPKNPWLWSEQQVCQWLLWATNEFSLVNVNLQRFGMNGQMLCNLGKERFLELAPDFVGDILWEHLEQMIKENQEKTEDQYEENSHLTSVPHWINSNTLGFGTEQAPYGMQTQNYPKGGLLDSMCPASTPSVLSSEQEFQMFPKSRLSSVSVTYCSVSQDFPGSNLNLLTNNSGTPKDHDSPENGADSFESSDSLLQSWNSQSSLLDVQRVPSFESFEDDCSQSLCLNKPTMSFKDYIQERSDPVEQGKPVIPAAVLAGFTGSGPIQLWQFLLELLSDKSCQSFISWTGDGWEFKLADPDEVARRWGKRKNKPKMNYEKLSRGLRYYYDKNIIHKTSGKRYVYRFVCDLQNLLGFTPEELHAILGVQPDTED
Method in brief: as §1

[13] = molecular target: T8, SPDEF (Homo sapiens, UniProt O95238 1-335)
T8 sequence: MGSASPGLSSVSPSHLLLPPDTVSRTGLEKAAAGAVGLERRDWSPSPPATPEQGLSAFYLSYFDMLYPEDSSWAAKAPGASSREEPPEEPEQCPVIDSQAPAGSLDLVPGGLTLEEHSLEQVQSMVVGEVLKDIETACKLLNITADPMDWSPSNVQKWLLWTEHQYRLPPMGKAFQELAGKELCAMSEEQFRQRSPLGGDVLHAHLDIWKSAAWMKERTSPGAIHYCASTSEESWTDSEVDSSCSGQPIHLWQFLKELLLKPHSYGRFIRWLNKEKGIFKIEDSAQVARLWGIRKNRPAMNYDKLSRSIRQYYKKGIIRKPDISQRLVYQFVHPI
Method in brief: as §1

[14] = molecular target: T9, ETV3 (Homo sapiens, UniProt P41162-2 1-143)
T9 sequence: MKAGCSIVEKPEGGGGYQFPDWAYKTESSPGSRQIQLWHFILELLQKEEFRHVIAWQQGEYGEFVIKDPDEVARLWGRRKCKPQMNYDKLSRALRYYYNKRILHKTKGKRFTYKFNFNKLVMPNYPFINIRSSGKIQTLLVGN
Method in brief: as §1

[15] = molecular target: ETV6 (Homo sapiens, UniProt P41212 1-452)
Sequence of ETV6 (P41212 whole entry): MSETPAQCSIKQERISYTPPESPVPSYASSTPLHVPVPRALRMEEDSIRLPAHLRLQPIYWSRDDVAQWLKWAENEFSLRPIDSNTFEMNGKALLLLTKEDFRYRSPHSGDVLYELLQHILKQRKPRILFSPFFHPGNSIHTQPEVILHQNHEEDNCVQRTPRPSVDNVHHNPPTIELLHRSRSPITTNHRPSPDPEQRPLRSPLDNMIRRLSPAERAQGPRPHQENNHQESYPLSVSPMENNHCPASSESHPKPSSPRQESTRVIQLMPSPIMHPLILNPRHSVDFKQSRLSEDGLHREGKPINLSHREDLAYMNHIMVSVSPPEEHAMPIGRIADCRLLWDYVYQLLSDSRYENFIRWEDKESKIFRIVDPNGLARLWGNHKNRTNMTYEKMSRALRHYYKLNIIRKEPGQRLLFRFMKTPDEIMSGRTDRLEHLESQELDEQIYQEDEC
Method in brief: as §1

AGGAAC
binding signal [1]: 1.03 fold enrichment (6-mer frequency, TF over GST control)
binding signal [2]: 1.08 fold enrichment (6-mer frequency, TF over GST control)
binding signal [3]: 1.05 fold enrichment (6-mer frequency, TF over GST control)
binding signal [4]: 1.06 fold enrichment (6-mer frequency, TF over GST control)
binding signal [5]: 1.45 fold enrichment (6-mer frequency, TF over GST control)
binding signal [6]: 1.11 fold enrichment (6-mer frequency, TF over GST control)
binding signal [7]: 1 fold enrichment (6-mer frequency, TF over GST control)
binding signal [8]: 1.1 fold enrichment (6-mer frequency, TF over GST control)
binding signal [9]: 1.23 fold enrichment (6-mer frequency, TF over GST control)
binding signal [10]: 1 fold enrichment (6-mer frequency, TF over GST control)
binding signal [11]: 1.04 fold enrichment (6-mer frequency, TF over GST control)
binding signal [12]: 1.08 fold enrichment (6-mer frequency, TF over GST control)
binding signal [13]: 1.05 fold enrichment (6-mer frequency, TF over GST control)
binding signal [14]: 1.05 fold enrichment (6-mer frequency, TF over GST control)
binding signal [15]: 1.04 fold enrichment (6-mer frequency, TF over GST control)

Reference: publication PMC7862700, “An all-to-all approach to the identification of sequence-specific readers for epigenetic DNA modifications on cytosine”
